Data on 2 compounds can be found in PubChem BioAssay AID2566 (National Center for Advancing Translational Sciences (NCATS), 2010).

Results filed as inconclusive are left out. Activity calls are given as the source filed them.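 The calls were made as follows: active = compound that pushes labeled neuropeptide S off its receptor in a binding test; inconclusive = all other tested compounds; inactive = none, nothing was called inactive.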

The experiment addresses Neuropeptide S receptor (Homo sapiens) (UniProt Q6W5P4). Kind of experiment: Confirmation Concentration-Response Assay for Antagonists of the Neuropeptide S Receptor: Radioligand Displacement, SAR for Probe. The conditions noted are these: CHO-hNPSR, [125I]Y10-NPS displacement, 1.5 h. The source says:
NIH Chemical Genomics Center [NCGC] NIH Molecular Libraries Probe Production centers Network [MLPCN] MLPCN Grant: X01-DA026210-01 Assay Submitter (PI): Heilig, Markus Alexander NCGC Assay Overview: Neuropeptide S receptor (NPSR), previously known as GPR154, is a recently de-orphanized G protein coupled receptor. Its endogenous ligand is the 20 amino acids peptide Neuropeptide S (NPS). […] NPS and its receptor are found in various tissues. Specifically they are highly expressed in brain areas that have been implicated in modulation of arousal, stress and anxiety. Central administration of NPS in mice produces an unusual profile of activity by inducing wakefulness and arousal, while at the same time suppressing anxiety. Therefore, NPSR may represent a novel drug target for the treatment of sleep and anxiety disorders. As one method of confirming the specific activity of compounds active in the primary screen (AID 1461), we developed an assay to measure the displacement of radio-labeled native ligand, NPS, from its receptor in vitro.
The assay was carried out as described (Xu et al. (2004) Neuron, 43: 487-497) with minor modification. Y10-NPS labeled with 125I was bought from NEN Perkin Elmer (Boston, MA). […] Nonspecific binding was determined in the presence of 1 uM unlabeled human NPS. […] Bound radioactivity was counted in a liquid scintillation counter.

Chain of Neuropeptide S receptor (Homo sapiens) (Q6W5P4 whole entry, looked up): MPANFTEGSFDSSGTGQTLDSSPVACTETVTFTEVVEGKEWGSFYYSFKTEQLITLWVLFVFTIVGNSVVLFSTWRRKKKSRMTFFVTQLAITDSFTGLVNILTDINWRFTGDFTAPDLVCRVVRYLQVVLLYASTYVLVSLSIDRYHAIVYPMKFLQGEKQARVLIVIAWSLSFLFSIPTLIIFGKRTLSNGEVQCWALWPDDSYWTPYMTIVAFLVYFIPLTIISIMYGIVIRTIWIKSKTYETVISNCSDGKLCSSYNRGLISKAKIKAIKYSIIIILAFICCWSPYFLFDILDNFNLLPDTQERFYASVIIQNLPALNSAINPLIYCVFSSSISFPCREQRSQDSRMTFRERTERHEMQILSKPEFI

For `Cc1c(P(=S)(c2ccccc2)c2ccccc2)[n+]2ccccc2n1C/C=C/c1ccccc1`, the Potency was 1 nM (active).
Under `Cc1c(P(=S)(c2ccccc2)c2ccccc2)[n+]2ccccc2n1C` stands 84.3 nM (active).
